Shown are actives, neighbours in structure and some others; about 4.5% of the full set was active somewhere.
Gli-Sufu antag = Gli-Sufu pathway antagonism; Sufu-KO-LIGHT fibroblasts, Gli luciferase reporter luminescence; inhibition, % at 5 µM; AID 588413; 340,000 tested, 0.74% active;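 active = inhibition above about 55%, limit read from the data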;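 also: 0% = DMSO-treated cells and 100% = wells with medium but no cells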
Jurkat NFkB inh = lowers PMA/ionomycin-induced NF-kB signal in Jurkat cells | 330,000 tested, 0.53% active | inhibition, % at 4 µM | PMA/ionomycin-induced NF-kB luciferase reporter, luminescence | AID 435003; in the data active = inhibition above about 50%
Mdm2 MdmX PPI = disrupts the human Mdm2-MdmX interaction. SaOS-2 split-luciferase Mdm2/MdmX complementation, luminescence. inhibition, % at 8 µM. 330,000 tested, 3% active. AID 485346;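 active = inhibition of at least 50% at 8 µM in the primary screen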
Target sequence (O15151 whole entry, looked up): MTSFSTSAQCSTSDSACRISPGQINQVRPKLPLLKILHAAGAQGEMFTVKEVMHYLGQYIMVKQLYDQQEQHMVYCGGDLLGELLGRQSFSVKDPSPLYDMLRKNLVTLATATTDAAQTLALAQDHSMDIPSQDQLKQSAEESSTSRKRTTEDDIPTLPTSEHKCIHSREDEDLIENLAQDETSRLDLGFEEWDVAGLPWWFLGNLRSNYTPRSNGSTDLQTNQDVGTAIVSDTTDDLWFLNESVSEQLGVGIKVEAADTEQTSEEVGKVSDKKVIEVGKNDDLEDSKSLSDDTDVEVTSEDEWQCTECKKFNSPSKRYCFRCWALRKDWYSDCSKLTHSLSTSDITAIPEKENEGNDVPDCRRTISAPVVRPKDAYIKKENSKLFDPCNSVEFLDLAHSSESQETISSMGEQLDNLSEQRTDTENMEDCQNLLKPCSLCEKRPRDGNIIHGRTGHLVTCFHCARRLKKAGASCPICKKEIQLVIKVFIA
Target sequence (Q00987 whole entry, looked up): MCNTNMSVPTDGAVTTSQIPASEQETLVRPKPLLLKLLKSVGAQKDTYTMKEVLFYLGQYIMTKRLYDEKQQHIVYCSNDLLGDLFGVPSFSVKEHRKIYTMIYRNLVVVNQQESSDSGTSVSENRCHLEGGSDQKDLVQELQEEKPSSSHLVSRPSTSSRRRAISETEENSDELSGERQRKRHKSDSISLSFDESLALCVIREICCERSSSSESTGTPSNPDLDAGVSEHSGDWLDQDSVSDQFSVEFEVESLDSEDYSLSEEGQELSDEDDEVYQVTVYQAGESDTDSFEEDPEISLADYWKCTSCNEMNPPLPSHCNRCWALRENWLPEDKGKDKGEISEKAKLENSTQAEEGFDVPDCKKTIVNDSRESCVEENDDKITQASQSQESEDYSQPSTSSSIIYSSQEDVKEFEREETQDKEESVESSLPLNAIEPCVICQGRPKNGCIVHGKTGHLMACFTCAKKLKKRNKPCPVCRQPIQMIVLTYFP
CSC inhib = blocks cancer stem cells; inhibition, % at 7.5 µM; 300,000 tested, 1.1% active; cancer stem cell-like cells viability, luminescence; in the data active = inhibition above about 75%; tested in HMLE shEcad cells
aSyn 5UTR inh = 5' untranslated region of α-synuclein, MLPCN primary screen; alpha-synuclein 5'UTR reporter, inhibitor activity; inhibition, % (tested at 7.5 µM); 300,000 tested, 0.82% active; in the data active = inhibition above about 60%;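 also: H4 neuroglioblastoma cells stably carrying SNCA 5'UTR luciferase fusion; 0% = DMSO wells and 100% = positive control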
697 NFkB inh = lowers PMA/ionomycin-induced NF-kB signal in 697 B cells; 697 B-cell NF-kB luciferase reporter, 16 h; inhibition, % at 4 µM; 330,000 tested, 0.33% active; AID 435022; in the data active = inhibition above about 35%
Mdm2-MdmX conf = confirmation of human Mdm2/MdmX interaction inhibitors. Mdm2-MdmX binding, luminescent assay. shares compounds with Mdm2 MdmX PPI. inhibition, % at 8 µM. 10,000 tested, 55% active; in the data active = inhibition above about 40%
Full FLuc ctr = counter-screen for Mdm2/MdmX inhibitors: full-length luciferase. shares compounds with Mdm2 MdmX PPI. SaOS-2 full-length luciferase counterscreen, luminescence. inhibition, % at 8 µM. 6,200 tested, 77% active;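 active = mean inhibition at 8 µM reaching about 37%, which flags the compound as non-specific, limit read from the data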;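 also: p53-null SaOS-2 cells with luciferase driven by a doxycycline-inducible promoter; compound on cells about two nights before reading with doxycycline added after day one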
An asterisk follows results filed as active; nt = no result shown.

SMILES | Gli-Sufu antag | Jurkat NFkB inh | Mdm2 MdmX PPI | CSC inhib | aSyn 5UTR inh | 697 NFkB inh | Mdm2-MdmX conf | Full FLuc ctr
CC(C)CNc1nc(Oc2ccc(=O)[nH]n2)nc(N2CCOCC2)n1 | -4 | 5 | 19 | -4 | -12 | 3 | nt | nt
O=C(Nc1ccc(-c2csc(Nc3cccc(C(F)(F)F)c3)n2)cc1)c1ccccc1 | -7 | 21 | 63* | 136* | 14 | -6 | 37 | 78*
O=[N+]([O-])c1ccc(-c2cc(-c3ccncc3)nc3ccc4ccccc4c23)cc1 | -3 | nt | nt | nt | nt | nt | nt | nt
COc1ccccc1N1CCN(C(=O)c2cc3c(C)nc4ccccc4c3o2)CC1 | 46 | 23 | 54* | -12 | 29 | -39 | 20 | nt
O=C(Cc1c(F)c(F)c(F)c(F)c1F)Nc1nc(-c2ccccc2)cs1 | 8 | -4 | 57* | 83* | 10 | -16 | 39 | 84*
Cc1ccc(C(=O)NCCc2ccncc2)cc1 | -34 | -55 | -26 | -14 | -114 | -20 | nt | nt
Cc1nnc(NC(=O)CSc2nc(C(C)C)nc3ccccc23)s1 | 12 | 14 | 76* | 62 | -22 | -33 | 63* | 44*
Cc1ccc(NC(=O)c2ccc(NS(=O)(=O)c3cccc4cccnc34)cc2)cc1 | -4 | -4 | 33 | 3 | 16 | 0 | nt | nt
CCCCn1c(-c2ccccc2)nc2c(=O)n(C)c(=O)[nH]c21 | -28 | -7 | -15 | -9 | 16 | 16 | nt | nt
COc1ccc(OC)c(NC(=O)COC(=O)c2c3c(nc4ccccc24)CCCC3)c1 | 3 | 8 | 85* | 54 | 12 | 16 | 63* | 57*
FC(F)(F)c1ccc(CN2C[C@@H]3C(c4ccccc4)C4(c5cccnc5)CC3(C4)[C@H]2c2ccccc2)cc1 (some centres undefined) | 8 | -13 | 25 | 63 | 29 | -31 | nt | nt
CC(Sc1nnc(NC2CCCCC2)s1)C(=O)Nc1ccc2c(c1)C(=O)c1ccccc1C2=O (centres undefined) | -42 | -68 | -55 | 31 | -79 | -121 | nt | nt
COc1ccccc1CCNC(=O)C1CCN(c2nnc(C)c3c(C)n(-c4ccc(C)cc4)nc23)CC1 | 7 | 48 | 89* | 11 | 8 | -6 | 39 | 79*
CN(C(=O)CCc1nc2ccccc2c(=O)[nH]1)C1CCS(=O)(=O)C1 (centres undefined) | -4 | -7 | 19 | nt | nt | 17 | nt | nt
O=C1c2cccc3c([N+](=O)[O-])ccc(c23)C(=O)N1c1nccs1 | 7 | -3 | 92* | 79* | 20 | 14 | 90* | 27
Cc1sc2nc(CSC(C)C(=O)N(C)CC(=O)Nc3ccccc3C(F)(F)F)[nH]c(=O)c2c1C (centres undefined) | 5 | 0 | 51* | -7 | 30 | 9 | 27 | nt
COc1ccc(C23CC4CC(CC(C4)C2)C3)cc1C(=O)NCCN(C)C | 25 | -14 | 62* | 4 | -34 | 6 | 23 | nt
CC(=O)Nc1nc2cc3c(cc2s1)OCCO3 | -79 | -130 | -106 | 10 | -57 | -191 | nt | nt
Cc1ccc(COn2c(-c3ccc(Cl)cc3)nc3ccc([N+](=O)[O-])cc32)cc1 | -105 | -148 | -76 | 53 | -198 | -168 | nt | nt
CCCN(CCC)c1ncnc2nc[nH]c12 | -17 | 20 | 72* | -20 | 41 | -45 | 64* | 35
Cn1nc(C(=O)N2CCCCC2)c2c1-c1ccccc1S(=O)(=O)C2 | -4 | -1 | 7 | -10 | 15 | 2 | nt | nt
COc1ccccc1-c1nc(-c2ccc(Br)cc2)no1 | -105 | -128 | -141 | -8 | -305 | -165 | nt | nt
CCc1cc2ccc(C)cc2nc1SCC(=O)NC1CCCC1 | 31 | 13 | 7 | nt | 11 | 6 | nt | nt
CCOC(=O)c1c(C)[nH]c(C(=O)OCC(=O)Nc2cc(C)c(Cl)cc2OC)c1C | 8 | -3 | 54* | 7 | 0 | -7 | 19 | nt
CCN(CC)S(=O)(=O)c1cc(NC(=O)CSc2nc3c(cc2C#N)C(=O)CC(C)(C)C3)ccc1C | 38 | 33 | 67* | 52 | 13 | 8 | 63* | 45*
SMILES | Gli-Sufu antag | Jurkat NFkB inh | Mdm2 MdmX PPI | CSC inhib | aSyn 5UTR inh | 697 NFkB inh | Mdm2-MdmX conf | Full FLuc ctr
C=C1C(=O)O[C@@]23[C@H]1CC[C@@H](C)[C@@H]2CC[C@@]1(C)O[C@@H]31 | -8 | -6 | 71* | 17 | nt | -9 | 33 | 18
COc1ccc(NC(=O)c2cc3ccccc3oc2=O)c(OC)c1 | 5 | -69 | -10 | 8 | -113 | -56 | nt | nt
COc1cc(NC(=O)c2ccccc2Cl)c2ncccc2c1 | 1 | 25 | 57* | 51 | -43 | -11 | 50* | 52*
Cc1[nH]nc(C(F)(F)F)c1N=NN1CCOCC1 | 11 | nt | nt | nt | nt | nt | nt | nt
COc1cc(C(=O)Nc2nc(-c3cccs3)cs2)cc(OC)c1OC | 15 | 6 | 76* | nt | 13 | 28 | 28 | nt
CCc1cc(C(=O)N/N=C/c2ccc(O)cc2O)c2ccccc2n1 | 13 | 14 | 63* | 94* | 50 | -50 | 64* | 36*
CCOc1ccc(N2CC(C(=O)Nc3cccnc3)CC2=O)cc1 (centres undefined) | 6 | 4 | 5 | -2 | -4 | -11 | nt | nt
COc1cc(C(=O)Nc2ccccc2C(=O)Nc2ccccn2)cc(OC)c1OC | 1 | 36 | 63* | 54 | -67 | -8 | 52* | 47*
O=C(c1cccs1)N1CCN(S(=O)(=O)c2cccc(Cl)c2Cl)CC1 | 2 | 10 | 27 | nt | nt | 1 | nt | nt
COc1cccc(-c2nn(C)c3sc(C(=O)NCc4ccco4)cc23)c1 | 4 | -8 | 61* | -5 | -28 | 30 | 40* | 69*
Cc1cccc(C(=O)Nc2ccc(NC(=O)c3ccccc3)cc2)c1 | 2 | -19 | 11 | -10 | 34 | -8 | nt | nt
Cc1nn(CC(=O)N(C)C2CCS(=O)(=O)C2)c(C)c1S(=O)(=O)N(C)C (centres undefined) | 2 | -7 | -17 | nt | nt | 20 | nt | nt
Cc1ccc(F)c(CNC(=O)C2CCC(=O)N(Cc3ccccn3)C2)c1F (centres undefined) | -5 | 10 | 24 | 5 | -10 | -8 | nt | nt
COc1ccc(CNC(=O)Cn2nnc(-c3ccc(NC(=O)C4CCCCC4)cc3)n2)cc1 | -7 | -60 | 61* | 8 | -47 | -21 | 15 | nt
Cc1cccc(NC(=O)c2ccc3c(c2)OCCO3)c1 | -91 | -117 | -74 | nt | -1 | -116 | nt | nt
COc1ccc(C2NC(=O)NC(O)(C(F)(F)F)C2C(=O)c2ccc(C)cc2)cc1 (centres undefined) | -1 | -8 | 16 | -8 | -7 | 13 | nt | nt
CSc1cc(-c2ccccc2)n(C)c(=O)c1C#N | -4 | 13 | 4 | -2 | -2 | 6 | nt | nt
CCCCCC(=O)NNC1=NCC(Cc2cccc(Cl)c2)S1 (centres undefined) | 12 | -1 | -16 | nt | 4 | 9 | nt | nt
Cc1nc(Nc2ccncc2)c2oc3ccccc3c2n1 | 11 | -53 | 73* | -2 | -66 | 18 | 55* | 47*

From PubChem BioAssay
